The source of these data is PubChem BioAssay AID2508 (National Center for Advancing Translational Sciences (NCATS), 2010).

Records with an inconclusive call do not appear. A number with no mark means an inactive call. Active and inactive are the calls of the source. Calls follow the shape of the dose curve; as a rule, active = well fitted inhibition curve with a large enough effect; inconclusive = small, poorly fitted or top-dose-only effect, or effect the other way; inactive = no such curve, though single readings can be large or run the other way.

The assay can be described thus: Confirmatory Assay for General miRNAs Modulators and/or Inhibitors/Activators of miR-21. The following applies: HeLa miR-21 FLuc reporter, luminescence, 48 h; series mostly up to 38.3 µM; activity change, negative = inhibition: at the top concentration. From the text:
MLSCN Grant: 1 R21 NS059478-01 Assay Provider: Qihong Huang, The Wistar Institute NCGC Assay Overview: MicroRNAs (miRNAs) are endogenously encoded small (~20-25 nucleotides), nonprotein-coding RNAs that are involved in post-transcriptional repression of target messenger RNAs (mRNAs) (Le and Hannon, 2004). Estimated to be involved in the regulation of 30% of all protein-coding mRNAs (Filipowicz et al., 2008), miRNAs play a significant role in many biological processes including cellular differentiation and tissue development (Ghildiyal and Zamore, 2009).
NCGC Assay Protocol Summary: Reagents: HeLa cells stably expressing firefly luciferase (FLuc) under the control of a CMV promoter (upstream) and a miR-21 binding sequence directly downstream of the gene. These cells endogenously express miR-21. Control compounds used were compound C3 (provided by collaborator), N6-phenyladenosine (MP Biomedicals, 0215379625), and DMSO. Assay Summary: 6uL of HeLa miR-21-FLuc cells in assay buffer (DMEM, Invitrogen #21063-029; 10% FBS, HyClone #SH30071.03) were dispensed at 2000cells/well (3.3 x 10^5 cells/mL) into Greiner solid-white TC-treated 1536-well plates using a Multidrop Combi (Thermo Fisher Scientific). Plates were incubated for one hour at 37 degree Celsius, 95% humidity, 5% CO2. These assay plates were then treated with 23nL of compound or DMSO using a Kalypsys pin tool, which allows for delivery of a 24-point titration of each compound to the assay plate, with a final compound concentration ranging from approximately 40uM to 5pM. Assay plates were then incubated for 48 hours. After incubation, plates were allowed to come to RT for one hour prior to delivery of 3uL of 3X luciferase detection reagent. After a 15 minute incubation to allow for cell lysis, luciferase activity was measured using a ViewLux CCD imager (PerkinElmer), with an average exposure time of 2-12 seconds. Keywords: NIH Roadmap, MLPCN, MLSMR, qHTS, miR-21, microRNA, firefly luciferase, FLuc.
`Cn1c(=O)[nH]c2cc(-c3noc(-c4ccc(F)cc4)n3)ccc21`: the Potency was 10 µM (active). With `CCC(=O)n1nc(-c2cccnc2)nc1NCc1ccc(F)cc1`, the “activity change, negative = inhibition” value is -17%. As for `COc1ccc(OCC(=O)Nc2ccc(-c3nc4cc(Cl)ccc4o3)cc2)cc1`, the Potency is 0.503 µM (active). The same measure, in the same setting: for `Cc1ccc(-c2nsc(SCC(=O)Nc3ccc4c(c3)OCO4)n2)cc1` the value was 17.9 µM (active).

Consider `Cc1ccc(NC(=O)Cn2nnc(-c3nc(-c4ccc(Cl)cc4)no3)c2N)cc1C`, for which the “activity change, negative = inhibition” value is -16.5%.

As for `Nc1c(-c2nc(-c3ccccc3Cl)no2)nnn1-c1ccccc1F`, the Potency is 0.798 µM (active). Same read-out and setting: for `CC(=O)c1cnc2nc(SCc3ccccc3)nn2c1C` the value was 6.34 µM (active). `COc1ccc(CNc2n[nH]c(-c3ccco3)n2)cc1OC`: the “activity change, negative = inhibition” value was -2.25%. In the case of `COc1ccc(NC(=O)c2ncn(-c3ccccc3)n2)cc1Cl`, the Potency is 12.6 µM (active).

As to `Nc1c(-c2nc(-c3ccncc3)no2)nnn1CC(=O)Nc1ccccc1`, the “activity change, negative = inhibition” value is -14.6%. `COc1ccc(-c2nc(SCc3ccccc3)n(S(C)(=O)=O)n2)cc1`: the Potency is 10 µM (active).

As for `Nc1c(C(=O)Nc2ccccc2Br)sc2nc(-c3cccs3)ccc12`, the “activity change, negative = inhibition” value is -42.2%.

For `CC(=O)Nc1nc2c(C)cc(NC(=O)C3CCCCC3)cc2s1`, the Potency is 1.79 µM (active). On to `Cc1cccc(-c2nnc(SCC(=O)Nc3ccc(C)c(C)c3)o2)c1`, for which the Potency is 3.18 µM (active). As to `COc1ccc(-n2nnc(-c3nc(-c4cccs4)no3)c2N)cc1OC`, the “activity change, negative = inhibition” value was -4.89%. With `Cc1c(-c2nnc(SCC(=O)Nc3ccccc3F)o2)nnn1-c1ccc(F)cc1`, the Potency is 3.56 µM (active). As for `CC(C)COc1ccc(C(=O)Nc2cc(-c3ccccc3)no2)cc1`, the Potency was 3.56 µM (active). Still for that read-out and setting: with `Cc1nnc(SCc2nc(N)nc(Nc3ccccc3)n2)s1` the figure was 22.5 µM (active).

Turning to `CCc1ccc(-n2nnc(-c3nc(-c4cccs4)no3)c2N)cc1`, the Potency is 3.18 µM (active). Turning to `Cc1ccccc1OCCn1cnc2c(N)ncnc21`, the “activity change, negative = inhibition” value is -32.4%.

For the compound `Cc1cc(C)cc(NC(=O)CSc2nnc(-c3ccccc3C)o2)c1`, the Potency is 5.65 µM (active).

For the compound `COc1ccc(OCC(=O)Nc2ccc(-c3nc4cc(C)c(C)cc4o3)cc2)cc1`, the Potency is 0.4 µM (active). As for `Nc1c(-c2nc(-c3cccs3)no2)nnn1-c1cccc(F)c1`, the Potency was 0.318 µM (active). On to `COc1ccc(-c2csc(NC(=O)COC(=O)c3ccc(Br)o3)n2)cc1`, for which the Potency is 2.83 µM (active).

For `COc1ccc(NCc2cccn2-c2nnc(N3CCC(C)CC3)s2)c(OC)c1`, the Potency was 3.56 µM (active). Same read-out and setting: with `O=C(CSc1nnc(-c2ccc(O)cc2)o1)Nc1ccccc1Br` the figure was 1.79 µM (active). Consider `O=C(Nc1nnc(S(=O)(=O)N2CCCC2)s1)c1ccc(F)cc1`, for which the “activity change, negative = inhibition” value was -23.8%. `COc1ccc(NC(=O)CSc2nnc(-c3cccs3)o2)cc1`: the Potency was 10 µM (active). For `O=C(CSc1nnc(-c2ccncc2)o1)Nc1nncs1`, the “activity change, negative = inhibition” value is -6.3%. In the case of `O=C(COc1ccccc1F)Nc1ccc(-c2nc3ccccc3s2)cc1`, the Potency was 1.26 µM (active). Still for that read-out and setting: with `COc1ccccc1C(=O)n1nc(-c2ccco2)nc1NCc1ccc(Cl)cc1` the figure was 12.6 µM (active).

Consider `CC(C)(C)C1CCc2nc(NC(=O)Cc3cn4ccsc4n3)sc2C1` (configuration not stated), for which the Potency is 11.3 µM (active).
